16 compounds from PubChem BioAssay can be followed below.

SMILES strings stand for the structures. Activity calls are given as the source filed them.

A short description of assay [1]: anti-His antibody binders, primary screen, artefact control for SMM control protein annotation, biochemical, small-molecule microarray, 635 nm fluorescence (AID 1128).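 Also: score merges feature fluorescence with signal-to-noise for each printed compound spot.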 To be noted: anti-His Alexa647 antibody binding, higher = more signal.
For assay [2], the system named is Human papillomavirus type 1a E7 protein (residues 1-88). Kind of assay: HPV1a E7 small-molecule binders, primary screen, biochemical, small-molecule microarray, residues 1-88, 635 nm (AID 1129). The settings on record: small-molecule microarray binding, fluorescence 635 nm; higher = more signal.
Assay [3] concerns the target Focal adhesion kinase 1 (Homo sapiens) (UniProt Q05397). Nature of the assay: small-molecule microarray binders of FAK, primary screen, biochemical, 635/667 nm fluorescence, BSA, DTT (AID 1130).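 Also: composite of spot emission at 667 nm and signal to noise over triplicate slides.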 To be noted: PTK2 binding, 635 nm fluorescence, higher = more signal.
In assay [4] the test system is Fibrinogen (Alexa647-labelled). Kind of assay: fibrinogen binders on compound microarrays, profiling panel, artefact control for SMM control-protein annotation, biochemical, small-molecule microarray, 635/667 nm fluorescence (AID 1131).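 Also: z-score merges 667 nm fluorescence with per-spot signal-to-noise over triplicate slides.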 The settings on record: fibrinogen-A647 binding fluorescence, higher = more signal.
Assay [5] addresses Follistatin (Homo sapiens) (UniProt P19883). Nature of the assay: follistatin binders on small-molecule microarrays, primary screen, biochemical, small-molecule microarray, 635/667 nm fluorescence (AID 1132). To be noted: FST binding, 635 nm fluorescence, higher = more signal.
Assay [6] has as its target Fibroblast growth factor 2 (Homo sapiens) (UniProt P09038). Kind of assay: FGF2 binders on small-molecule microarrays, primary screen, biochemical, small-molecule microarray, 635/667 nm fluorescence (AID 1133). To be noted: small-molecule microarray binding, FGF2, fluorescence 635/667; higher = more signal.
Assay [7] can be described thus: mitochondrial membrane potential change in A549 cells, profiling panel, cell-based, JC-1 fluorescence, basal, 24 h, 100 nL (AID 1138).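 Also: A549 lung adenocarcinoma cells under basal conditions with no added stimulus; test concentration not given here.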 The settings on record: higher = more signal.
The test system of the next assay is Lefty1. Nature of the assay: Lefty1 binders on small-molecule microarrays, primary screen, biochemical, small-molecule microarray, 635/667 nm fluorescence (AID 1139). The settings on record: small-molecule microarray binding, fluorescence 635/667; higher = more signal.
The subject of assay [8] is wheat germ agglutinin (Triticum aestivum), Alexa647-labelled. Kind of assay: wheat germ agglutinin binders on compound microarrays, profiling panel, artefact control for SMM control-protein annotation, biochemical, small-molecule microarray, 635/667 nm fluorescence (AID 1140).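 Also: score merges 667 nm feature emission with signal to noise over triplicate slides.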 To be noted: WGA-A647 binding, 635 nm fluorescence, higher = more signal.
Assay [9] has as its target Luciferin 4-monooxygenase (Photinus pyralis) (UniProt P08659). Nature of the assay: firefly luciferase enzyme inhibitors, primary screen, biochemical, luminescence, purified enzyme, 2006 set (AID 1141).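 Also: cell-free assay with purified firefly luciferase at 100 ng per well in PBS; test concentration not given here.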 The settings on record: SteadyGlo luminescence, 30 min, higher = more signal, called active from +8 up or from −8 down.

Fibroblast growth factor 2 (Homo sapiens), sequence (P09038 whole entry, looked up): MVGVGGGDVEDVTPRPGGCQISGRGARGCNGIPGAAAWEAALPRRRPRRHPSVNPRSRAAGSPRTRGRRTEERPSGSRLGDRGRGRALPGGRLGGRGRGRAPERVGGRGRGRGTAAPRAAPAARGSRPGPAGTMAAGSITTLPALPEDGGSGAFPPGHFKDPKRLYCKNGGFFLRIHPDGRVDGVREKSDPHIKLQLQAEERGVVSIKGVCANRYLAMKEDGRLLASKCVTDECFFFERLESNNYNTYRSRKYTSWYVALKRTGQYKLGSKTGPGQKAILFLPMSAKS
Follistatin (Homo sapiens), sequence (P19883 whole entry, looked up): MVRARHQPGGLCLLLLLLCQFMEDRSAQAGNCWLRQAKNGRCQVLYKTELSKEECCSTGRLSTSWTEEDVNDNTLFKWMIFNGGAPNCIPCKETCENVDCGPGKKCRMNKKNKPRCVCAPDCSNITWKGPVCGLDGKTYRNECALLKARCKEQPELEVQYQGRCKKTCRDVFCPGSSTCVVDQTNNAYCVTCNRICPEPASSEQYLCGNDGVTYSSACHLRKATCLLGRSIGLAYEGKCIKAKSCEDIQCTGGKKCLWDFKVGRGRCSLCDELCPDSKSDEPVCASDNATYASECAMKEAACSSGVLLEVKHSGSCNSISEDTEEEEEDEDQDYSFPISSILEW
Focal adhesion kinase 1 (Homo sapiens), sequence (Q05397 whole entry, looked up): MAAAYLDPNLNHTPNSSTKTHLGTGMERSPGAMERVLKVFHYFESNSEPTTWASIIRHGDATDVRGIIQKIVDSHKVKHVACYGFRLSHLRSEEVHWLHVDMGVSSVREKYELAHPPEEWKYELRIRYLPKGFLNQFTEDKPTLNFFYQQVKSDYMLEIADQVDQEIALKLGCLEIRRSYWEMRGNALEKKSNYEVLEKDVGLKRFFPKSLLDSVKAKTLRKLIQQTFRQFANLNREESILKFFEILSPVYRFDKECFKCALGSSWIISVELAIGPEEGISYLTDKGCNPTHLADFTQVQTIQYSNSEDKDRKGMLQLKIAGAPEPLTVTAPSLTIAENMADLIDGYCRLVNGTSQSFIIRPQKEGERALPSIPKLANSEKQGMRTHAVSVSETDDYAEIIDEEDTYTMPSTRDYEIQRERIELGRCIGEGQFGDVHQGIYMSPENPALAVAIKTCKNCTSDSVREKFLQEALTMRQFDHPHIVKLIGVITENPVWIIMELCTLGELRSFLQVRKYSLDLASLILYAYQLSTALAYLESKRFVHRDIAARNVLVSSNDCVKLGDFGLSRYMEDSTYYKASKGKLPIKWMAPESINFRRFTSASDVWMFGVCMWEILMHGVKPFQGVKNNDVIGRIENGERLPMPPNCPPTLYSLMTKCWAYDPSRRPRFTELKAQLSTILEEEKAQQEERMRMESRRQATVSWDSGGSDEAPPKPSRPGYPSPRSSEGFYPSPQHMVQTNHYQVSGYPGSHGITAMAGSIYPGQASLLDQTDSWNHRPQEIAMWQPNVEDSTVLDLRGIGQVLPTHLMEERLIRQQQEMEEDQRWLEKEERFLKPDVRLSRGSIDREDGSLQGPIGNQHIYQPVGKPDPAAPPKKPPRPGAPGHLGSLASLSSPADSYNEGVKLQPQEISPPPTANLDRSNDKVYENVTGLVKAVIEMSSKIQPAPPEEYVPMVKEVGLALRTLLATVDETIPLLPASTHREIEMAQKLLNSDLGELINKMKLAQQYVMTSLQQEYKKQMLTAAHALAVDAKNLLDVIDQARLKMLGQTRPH
Luciferin 4-monooxygenase (Photinus pyralis), sequence (P08659 whole entry, looked up): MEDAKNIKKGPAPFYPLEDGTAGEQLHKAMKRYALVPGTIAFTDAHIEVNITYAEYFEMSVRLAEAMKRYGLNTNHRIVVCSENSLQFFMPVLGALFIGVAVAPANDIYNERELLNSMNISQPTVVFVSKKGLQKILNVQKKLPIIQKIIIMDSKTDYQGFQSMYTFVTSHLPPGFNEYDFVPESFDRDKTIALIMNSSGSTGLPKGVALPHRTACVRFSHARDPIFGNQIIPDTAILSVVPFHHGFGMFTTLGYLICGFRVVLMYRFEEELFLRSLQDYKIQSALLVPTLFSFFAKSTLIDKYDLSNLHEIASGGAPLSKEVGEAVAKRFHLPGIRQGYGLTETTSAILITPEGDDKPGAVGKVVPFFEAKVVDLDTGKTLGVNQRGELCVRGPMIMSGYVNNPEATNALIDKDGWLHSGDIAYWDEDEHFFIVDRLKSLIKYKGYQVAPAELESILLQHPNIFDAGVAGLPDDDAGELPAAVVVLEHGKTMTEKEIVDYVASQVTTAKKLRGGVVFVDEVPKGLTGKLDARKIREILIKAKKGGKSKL

Regarding `CC(C)=CCCC(C)=CC(O)C1C=CC2C(=O)NC(=O)C2N1Nc1ccc(Cl)cc1Cl` (stereo not given), the composite z-score is 0.0944 in assay [1]; 1.19 in [2]; 1.15 in [3]; 0.44 in [4]; 1.29 in assay [5]; -0.935 in assay [6]. Moreover, the composite z-score in the assay with Lefty1 came to 0.0724; in assay [8] it was 0.863. For the same compound, the z-score in assay [7] was -0.974; in assay [9], -0.889 (inactive).
Turning to `Cc1ccc(S[C@]2(C(=O)NC3CC3)CC(=O)N(C(C)C)[C@@H]2c2ccc(CO)cc2I)cc1`, the composite z-score in [1] was 1.49; in [2], 0.882; in assay [3], 0.411; in assay [4], -0.36; in assay [5] it was 0.536; in [6], -0.471. In addition, the composite z-score in the assay with Lefty1 was 0.303; in assay [8], 0.969. In addition, the z-score is 0.51 in [7] and 1.29 (inactive) in assay [9].
On to `CC(C)N1C(=O)C[C@@](C(=O)NCCN2CCOCC2)(c2ccc([N+](=O)[O-])cc2)[C@H]1c1ccc(CO)cc1`, for which the composite z-score was 2.67 in assay [1]; -0.886 in assay [2]; -0.455 in [3]; -0.591 in assay [4]; 0.178 in assay [5]; -0.588 in assay [6]. The composite z-score with Lefty1 is -0.516; in assay [8], 0.869. Moreover, the z-score in assay [7] is -0.143; in assay [9], 1.42 (inactive).
As for `CC(=O)OCC1C2CC[C@H]3C(OCc4ccc(F)cc4C(F)(F)F)OC[C@]4(C)[C@H]3C2=C(CN4C(=O)OC(C)(C)C)[C@H](C)C1COC(C)=O` (stereo not given in full), the composite z-score in assay [1] is 1.14; in assay [2], -0.267; in assay [3], 0.0527; in [4], 0.783; in assay [5], -0.603; in assay [6], -1.66. In addition, the results for the composite z-score (with Lefty1; in assay [8]) were -0.372 and 0.517, respectively. The z-score in assay [7] is 1.71; in [9], 1.62 (inactive).
`O=C1O[C@H](Cc2ccccc2)[C@@H]2[C@H]3C=CCCC=C3CN2[C@H]1Cc1ccc(O)cc1`: the composite z-score in assay [1] is 1.38; in assay [2], -1.36; in assay [3], 0.203; in assay [4], -2.73; in assay [5], 0.16; in assay [6], -0.579. The composite z-score stood at 0.262 in the assay on Lefty1 and 0.778 in [8]. Moreover, the values for the z-score in [7] and in assay [9] were -0.653 and -0.992 (inactive), respectively.
In the case of `COCCOC(=O)N1C(=O)[C@@]2(c3cc(C#CCCO)ccc31)[C@H](C(N)=O)[C@H]1C(=O)O[C@H](c3ccccc3)[C@H](c3ccccc3)N1[C@@H]2c1ccccc1OCCO`, the composite z-score in [1] is 3.07; in [2] it was 1.21; in [3] it was 0.425; in assay [4], 0.897; in [5], 1.19; in assay [6], 0.516. In addition, the figures for the composite z-score (with Lefty1; in assay [8]) were 0.673 and 0.713, respectively. Also, the z-score in assay [7] is -0.256; in assay [9], -0.683 (inactive).
Consider `COC(=O)C(CC#Cc1ccc2c(c1)[C@]1(C(=O)N2)[C@H](C(=O)N2CCc3cc(OC)c(OC)cc3C2)[C@H]2C(=O)O[C@H](c3ccccc3)[C@H](c3ccccc3)N2[C@@H]1c1ccccc1OCCO)C(=O)OC`, for which the composite z-score in [1] was determined as 1.21; in assay [2] it was 1.19; in [3], 0.536; in [4] it was 0.613; in assay [5], 1.4; in [6] it was 1.39. Further, the composite z-score in the assay with Lefty1 amounted to 1.55; in assay [8], 1.17. Also, the z-score in assay [7] is -1.64; in assay [9], -0.134 (inactive).
For the compound `COc1ccc(C(=O)Nc2ccc3c(c2)[C@@]2(O[C@H](CCO)[C@@H]([Si](C)(C)c4ccc(OC)cc4)[C@@H]2C)C(=O)N3Cc2ccccc2)cc1`, the composite z-score in assay [1] is 0.829; in assay [2], 0.989; in [3], 0.397; in assay [4], 0.592; in [5] it was 1.25; in assay [6] it was 1.45. Also, the composite z-score stood at 0.792 in the assay with Lefty1 and 0.413 in [8]. The z-score in assay [7] was -1.3; in assay [9], -0.585 (inactive).
Consider `C=CCNC(=O)[C@H]1[C@@H]2C(=O)O[C@@H](c3ccccc3)[C@@H](c3ccccc3)N2[C@@H](c2ccc(OCCO)cc2)[C@]12C(=O)Nc1ccccc12`, for which the composite z-score in assay [1] was 2.03; in assay [2] it was 0.905; in assay [3] it was 0.624; in [4], 0.861; in [5], -0.034; in assay [6] it was -0.342. Besides, the results for the composite z-score (with Lefty1; in assay [8]) were -0.0965 and 1.22, respectively. In addition, the z-score was -0.287 in [7] and -0.0907 (inactive) in assay [9].
Turning to `Cc1ccc(F)cc1S(=O)(=O)N[C@H]1CCN(Cc2ccc(OC(C)C)cc2)C1`, the composite z-score was 0.6 in assay [1]; -0.296 in [2]; -0.198 in assay [3]; -0.71 in assay [4]; 0.855 in [5]; 0.157 in assay [6]. Also, the composite z-score with Lefty1 is 1.1; in assay [8] it was -0.6. The z-score in assay [7] was 1.3; in [9] it was -0.557 (inactive).
Turning to `CC(C)C(O)C1C=CC2C(=O)NC(=O)C2N1Nc1ccccn1` (stereo not given), the composite z-score in [1] was 1.25; in assay [2], 0.218; in assay [3] it was -0.0716; in assay [4], 0.285; in assay [5] it was 0.712; in assay [6], 0.0205. Besides, the composite z-score in the assay on Lefty1 is 0.129; in [8], 0.169. Further, the z-score in assay [7] is 0.44; in assay [9], -0.362 (inactive).
For the compound `CC(=O)NCCCC[C@@H]1NC(=O)[C@H]2C[C@@H](C(=O)NCCCCCCNC(=O)CS)[C@@H](c3cccc(OCCO)c3)N2C1=O`, the composite z-score in [1] is 3.57; in assay [2], 0.937; in [3], 0.612; in assay [4], -0.256; in assay [5] it was 1.36; in assay [6], 1.63. Moreover, the composite z-score with Lefty1 was 0.0938; in [8], 0.184. In addition, the z-score is -0.0905 in assay [7] and -0.399 (inactive) in [9].
With `Cc1ccc(S[C@]2(C(=O)NCc3ccccc3)CC(=O)N(Cc3ccccc3C(F)(F)F)[C@@H]2c2ccc(CO)cc2)cc1`, the composite z-score is -0.645 in [1]; -0.347 in assay [2]; -0.496 in assay [3]; 0.443 in assay [4]; -1.4 in assay [5]; -0.574 in [6]. For the same compound, the composite z-score in the assay with Lefty1 was -1.51; in assay [8], -0.212. Besides, the z-score was 0.802 in assay [7] and -0.0819 (inactive) in assay [9].
With `COc1ccc([Si](C)(C)[C@@H]2[C@@H](CC(=O)N3Cc4ccccc4C[C@H]3CO)O[C@]3(C(=O)N(Cc4cccc(N5CCOC5=O)c4)c4ccccc43)[C@H]2C)cc1`, the composite z-score came to 1.23 in assay [1]; 0.402 in [2]; 0.0975 in assay [3]; 0.0735 in [4]; 1.41 in [5]; 1.4 in assay [6]. The composite z-score with Lefty1 is 1.54; in assay [8] it was -0.244. Besides, the figures for the z-score in assay [7] and in [9] were -0.661 and 0.274 (inactive), respectively.
Turning to `COc1cc(OC)c(C(O)C2C=CC3C(=O)N(c4ccccc4)C(=O)C3N2Nc2ccc(C(C)C)cc2)cc1Br` (stereo not given), the composite z-score in assay [1] is -0.0881; in assay [2], 1.21; in assay [3] it was 0.441; in [4], 0.885; in assay [5], 0.806; in assay [6] it was 0.0421. In addition, the composite z-score with Lefty1 was -0.112; in assay [8] it was 1.2. Moreover, the z-score is 0.568 in assay [7] and -1.71 (inactive) in assay [9].
As to `NC(=O)N1C(=O)C2C(C1=O)C1C=C(CCCO)C2C(C2CC2)N1Cc1sc2ccccc2c1Cl` (stereo not given), the composite z-score came to 2.4 in assay [1]; 0.802 in assay [2]; 0.284 in assay [3]; 0.795 in assay [4]; 0.539 in assay [5]; 0.983 in [6]. Also, the composite z-score in the assay on Lefty1 worked out at 0.587; in assay [8], 0.661. Also, the results for the z-score in [7] and in assay [9] were 0.898 and -2.2 (inactive), respectively.
